Experimental findings from PubChem BioAssay (NCI) are described below.

The panel holds about 83,000 compounds, 20% with a hit somewhere; the sample as a whole holds those more often.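 Values shown are percent growth following 48 h exposure of cells in 96-well plates to a single concentration of compound; below 10 was considered active.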 A number with no mark means an inactive call. Calls of active or inactive are those of the source.

This test concerns UO-31 renal. Description: NCI-60 one-dose screen, 48 h (100 = growth as untreated, 0 = no growth, -100 = all killed). As to conditions: 10 µM unless noted. Here is the method: Growth inhibition of the UO-31 human tumor cell line is measured as a screen for anti-cancer activity. Cells are grown in 96 well plates and exposed to the test compound for 48 hours. Compounds are tested at a single concentration, which is 10^-5 M for most compounds. The reported endpoint is percent growth (GI% or GIPRCNT), where numbers from 0 - 100% represent growth inhibition, and numbers from -100% - 0 represent cell death. For example, a value of 40 represents 60% growth inhibition. A value of 0 means no net growth occurred over the course of the experiment. A value of -40 indicates 40% of cells at the beginning of the experiment died by the end of the experiment. A value of -100 means all cells are dead at the end of the experiment.
NCI-60 Human Tumor Cell Lines Screen was performed using the standard one-dose NCI protocol, which is described in more detail at https://dtp.cancer.gov/discovery_development/nci-60/default.htm.
Compounds with GIPRCNT values below 10 were considered active. Activity score was based on GIPRCNT using the following formula: […]
Score is 0 for GIPRCNT values of 100 or above, 50 for GIPRCNT values of 0, and 100 for GIPRCNT values of -100.
On to `O=C(O)CCC/C=C\C[C@H]1C=CC(=O)/C1=C/C[C@@H](O)CCc1cccc(C(F)(F)F)c1`, for which the growth was -88.4% (active).
As for `COc1ccc(C2CC(c3ccc(Nc4nc(Nc5ccc(F)cc5)nc(Nc5ccc(Cl)cc5)n4)cc3)=NN2C(C)=O)cc1` (stereo not given), the growth was -65.4% (active).
Take `CCS(=O)(=O)c1ncnc2nc[nH]c12`: the growth was 92.6%.
As for `N#Cc1c(Nc2cccc(Cl)c2)sc(C(=O)c2cc3cc(Cl)ccc3o2)c1N`, the growth was 81%.
Consider `COc1ccc(NC2=C(Br)C(=O)C(C)=C(C)C2=O)cc1`, for which the growth is 74%.
`O=c1c2cc(F)cc(Cl)c2sc2c(NCCCNCCO)nc3ccccc3c12`: the growth is 59.8%.
Turning to `COc1nc2ccc(C)cc2cc1-c1nc2c(cnn2-c2ccccc2)c(=O)[nH]1`, the growth is 69.4%.
Take `N#Cc1c(-c2ccccc2)nc(SCC(=O)Nc2nc(-c3ccc(Cl)cc3)cs2)[nH]c1=O`: the growth is 83.2%.
Turning to `O=C(COc1ccc(/C=C2\Cc3ccc(Cl)cc3C2=O)cc1)Nc1nc2ccccc2s1`, the growth is 69.1%.
As to `CCOC(=O)c1c(C)oc2ncnc(N3CCN(C(=O)COc4ccc(C(C)(C)C)cc4)CC3)c12`, the growth was 48%.
In the case of `Cc1ccc(-c2nn(C)c(=O)c3noc(-c4ccc(C)cc4)c23)cc1`, the growth is 41.7%.
On to `NS(=O)(=O)c1ccc(N=Nc2ccc(-c3nn4cc(-c5ccccc5)nc4s3)cc2)cc1`, for which the growth is 89.4%.
Regarding `CSc1nc2ccc(C)cc2cc1/C=N/O`, the growth was 66.4%.
For `O=C(/C=C/c1cccc2ccccc12)c1ccc(NC(=O)c2ccccc2CN2C(=O)c3ccccc3C2=O)cc1`, the growth is 50.7%.
With `NCCNc1nc2ccccc2c2c(=O)c3cccc(F)c3sc12`, the growth is 40.7%.
For `COC(=O)C(Cc1ccccc1)NC(=O)NC(=O)NC(=O)CI` (stereo not given) the value was 34.7%; for `Cc1nc(/N=C(\N)NC(=O)Nc2ccccc2Cl)sc1C`, 58.1%; for `CCCCCCCCCCCCCCCCCCOc1ccc(CC(=O)OCC[N+](C)(C)C)cc1`, 101%.
As to `C=CCc1cc(C)ccc1NC(C(=O)NCC(=O)OC)c1ccccc1` (stereo not given), the growth is 80.6%.
Regarding `COC(=O)Nc1ccc(-c2nc(-c3cccc(OC)c3)c(-c3ccnc(Br)c3)[nH]2)cc1`, the growth is 38.6%.
Regarding `O=C(N/N=C/[C@H](O)[C@H](O)[C@H](O)CO)c1ccc(NC(=O)c2cccnc2)cc1`, the growth is 83.7%.
Under `Cc1nc2ccccc2c(/C=C/c2ccc(Cl)cc2)c1C(=O)/C=C/c1cccs1` stands 54.3%; under `C=CCNc1ccc2c3c(cccc13)C(=O)N(N1C(=O)c3cccc4cccc(c34)C1=O)C2=O`, 81.1%; under `O=c1c2cc(F)ccc2sc2c(NCCN3CCOCC3)nc3ccccc3c12`, 42%.
Turning to `O=C1c2cccc3cccc(c23)C(=O)N1Nc1nc(NC2CCCCC2)nc(N2CCOCC2)n1`, the growth was 69.1%.
With `COc1ccc2c(c1)C(C)Cc1c(ncnc1-n1c(C)nc3ccccc31)N2C` (stereo not given), the growth is 37.3%.
Under `CCCCOc1nc2ccc(OC)cc2cc1-c1cc(-c2ccc(Cl)cc2)nc(-c2ccc(Cl)cc2)c1` stands 90%; under `C/C(=C(/c1ccccc1)c1ccc(N2C(=O)c3cccc4c(N5CCN(C)CC5)ccc(c34)C2=O)cc1)c1ccccc1`, 66.9%; under `O=c1c2cccc(F)c2sc2c(NCCCNCCO)nc3ccccc3c12`, 19%.
Consider `Cc1cccc2c3c(sc12)C(c1ccc(Cl)cc1)C(C#N)=C(N)O3` (stereo not given), for which the growth was 39%.
For `Cc1ccc(C(=O)NN2C(=O)CSC2c2cccc([N+](=O)[O-])c2)cn1` (stereo not given) the value was 14.9%; for `COc1cc2oc(-c3ccc(O)cc3)cc(=O)c2c(O)c1-c1c(OC)cc(O)c2c(=O)cc(-c3ccc(O)cc3)oc12`, 14.6%; for `O=C(/C=C/c1ccc([N+](=O)[O-])o1)NNC(=O)c1cc2ccccc2cc1O`, 2.06% (active).
For `Cc1nc2ccccc2n1CC1C(=O)NC(=O)NC1=O` the value was 91.3%.
As to `c1ccc(Cc2nn3cc(-c4ccccc4)nc3s2)cc1`, the growth was 95.4%.
In the case of `COc1nc2ccccc2cc1-c1nc2c(cnn2-c2ccc(Br)cc2)c(=O)[nH]1`, the growth was 27.1%.
As to `O=C(O)c1cn(C2CC2)c2cc(N3CCN(C(=O)Nc4nc(-c5ccc(Cl)cc5)cs4)CC3)c(F)cc2c1=O`, the growth is 2.13% (active).
As for `O=C(CCN1C(=O)/C(=C/c2ccc(O)cc2)SC1=S)Nc1ccccc1`, the growth is 67%.
For `Cc1cccc2c3c(sc12)C(c1ccc(F)cc1)C(C#N)=C(N)O3` (stereo not given) the value was 36.7%; for `CCCCCCNC(=O)Oc1ccc(/C(=C(\C)c2ccc(Cl)cc2)c2ccc(OCCN3CCCCC3)cc2)cc1`, 32.6%.
